In PubChem BioAssay (NCI):
The panel holds about 83,000 compounds, 20% with a hit somewhere; the sample as a whole holds those more often.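 Percent growth is the endpoint: 0 to 100 indicates growth inhibition (40 means 60% inhibition), 0 means no net growth, and negative values indicate cell death.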 Values without a mark were called inactive. Calls of active or inactive are those of the source. The calls were made as follows: active = growth percent below 10; inactive = the rest.

These compounds were tested on NCI/ADR-RES ovarian (assay: NCI-60 one-dose screen, 48 h (100 = growth as untreated, 0 = no growth, -100 = all killed)). Conditions: 10 µM unless noted.
Work on `Oc1ccc(Nc2nccc(-c3ccc4ccccc4c3)n2)cc1` yielded a growth of 14.7%. `COc1ccc(C(=O)/C=C/c2cc3ccccc3[nH]c2=O)cc1` was tested, and the growth was -5.27% (active). `C[C@@]1(N2C(=O)OC[C@@H]2c2ccccc2)C(=O)N([C@H](CC(=O)N2CCC(N3CCCCC3)CC2)C(=O)NCc2cccc(C(F)(F)F)c2)[C@@H]1/C=C/c1ccccc1` showed a growth of 81.8%. For `CCOC(=O)c1cnc2ccc(Br)cc2c1Nc1cccc(S(=O)(=O)NC)c1`, the growth was 80.4%. In the case of `CCN1CCN(Cc2ccc(NC(=O)Nc3nc4ccc(Oc5ccnc(C(=O)NC)c5)cc4s3)cc2C(F)(F)F)CC1`, the growth is reported as -12.7% (active). For `O=c1c2c3c(sc2n2c(CCl)nnc2n1Cc1ccccc1)CCCC3`, the growth was 19%. Work on `COC(=O)[C@H](C(C)C)n1c(=O)c2cc(OC)c(OC)cc2c2cnc3[nH]ccc3c21` yielded a growth of 56.4%. Work on `CC(=O)Oc1ccc(Nc2c3ccccc3nc3ccccc23)cc1` yielded a growth of 23.8%. `COc1cc(NCCCCN=C(N)NC(N)=NC(C)C)c2ncccc2c1` was tested, and the growth was 109%. `CCN(CC)C12CCCCC1(C)C(C#N)(C#N)C(C#N)=C(N)O2` (centres undefined) was tested, and the growth was 101%. For `O=C(CNC1C2CC3CC(C2)CC1C3)Sc1nnc2sc3ccccc3n12` (centres undefined), the growth was 99.2%. In the case of `COc1ccc(-c2c3c(nc4n[nH]c(-c5ccc(Cl)cc5)c24)-c2ccccc2C(=O)C3=O)cc1`, the growth is reported as -3.63% (active). `O=C(/C=C\c1ccc2ccccc2n1)c1cc(Cl)ccc1O` showed a growth of 60.4%. In the case of `O=C1c2cc3c(cc2-c2c1c1cc(Cl)c(Cl)cc1c(=O)n2CCCn1ccnc1)OCO3`, the growth is reported as 4.47% (active).
